Data on ten compounds can be found in the supplement of paper PMC13380429.

Assay [1] relates to Vero E6 infected with SARS-CoV-2. The experiment in a line: morphology score (similarity to uninfected cells); higher = more like uninfected cells. As to conditions: 24 h.
The test system is the same in assay [2]. The experiment in a line: SARS-CoV-2 infection rate relative to infected DMSO; higher = more infection, active = 60 or less. As to conditions: 24 h.

SMILES strings stand for the structures.

Regarding `O=C(O)C1=C(CSc2nnnn2CS(=O)(=O)O)CS[C@@H]2[C@H](NC(=O)[C@H](O)c3ccccc3)C(=O)N12` [Cefonicid (sodium)] (10 µM), the morphology score in assay [1] is -0.0671. The SARS-CoV-2 infection rate in assay [2] is 112% (inactive).

In assay [1], `COc1cccc([C@H](O)C2CCN(CCc3ccc(F)cc3)CC2)c1OC` [volinanserin] (10 µM) gave a morphology score of -0.147. Moreover, in assay [2], the SARS-CoV-2 infection rate is 110% (inactive).

The compound `CCC(CC)COC(=O)[C@H](C)N[P@](=O)(OC[C@H]1O[C@@](C#N)(c2ccc3c(N)ncnn23)[C@H](O)[C@@H]1O)Oc1ccccc1` [Remdesivir] (10 µM) yielded a morphology score in assay [1] of 0.761. In assay [2], the SARS-CoV-2 infection rate is 26% (active).

The compound `NCCC[C@H](N)C(=O)O` [ornithine] (10 µM) registered a morphology score in assay [1] of 0.101. For the same compound, in assay [2], the SARS-CoV-2 infection rate is 96.5% (inactive).

In the case of `CCc1c2c(nc3ccc(OC(=O)N4CCC(N5CCCCC5)CC4)cc13)-c1cc3c(c(=O)n1C2)COC(=O)[C@]3(O)CC` [irinotecan] (0.833333 µM), the morphology score in assay [1] is -0.0173. Besides, in assay [2], the SARS-CoV-2 infection rate is 98% (inactive).

`CCn1cc(C(=O)O)c(=O)c2cc(F)c(N3CCNCC3)cc21` [norfloxacin] (10 µM) displayed a morphology score in assay [1] of 0.204. For the same compound, the SARS-CoV-2 infection rate in assay [2] is 86% (inactive).

For the compound `C[C@@H]1CN(Cc2ncccn2)C[C@H]1c1nc2c(cnn2C2CCOCC2)c(=O)[nH]1` (10 µM), the morphology score in assay [1] came to 0.11. Moreover, in assay [2], the SARS-CoV-2 infection rate is 108% (inactive).

Take `C[C@H]1N=C(N(C)C)N=C(N)N1` [imeglimin] (10 µM): the morphology score in assay [1] came to 0.0246. Besides, the SARS-CoV-2 infection rate in assay [2] was 99% (inactive).

Regarding `Cc1cccc(-c2[nH]c(CNc3ccccc3F)nc2-c2ccc3ncnn3c2)n1` (10 µM), in assay [1], the morphology score came to 0.295. Moreover, the SARS-CoV-2 infection rate in assay [2] was 109% (inactive).

As to `O=C(Nc1cccnc1)c1cc(-c2ccnc(F)c2)ccc1OCc1ccccc1` (10 µM), the morphology score in assay [1] was -0.0646. In addition, the SARS-CoV-2 infection rate in assay [2] is 114% (inactive).
